Test results reported in PubChem BioAssay AID489025 (Southern Research Specialized Biocontainment Screening …, 2010).
The whole screen tested about 2,300 compounds, of which about 790 (34%) were called active. No rule for the calls is given here. Some of the results follow. Measured potencies and affinities stand elsewhere.

Test: THP-1 cell cytotoxicity, dose response, cytotoxicity control for non-replicating M. tuberculosis project (AID 489025)
Conditions: THP-1 cell viability; series mostly up to 40 µM

| SMILES | outcome |
| --- | --- |
| Cc1cccc(C2=N/C(=C\c3cccnc3)C(=O)O2)c1 | inactive |
| O=C(CCSc1nnc(-c2ccccc2)o1)N1CCOCC1 | inactive |
| Cc1cc(C)cc(OC(=O)c2cccnc2)c1 | inactive |
| O=C(OCn1nnc2ccccc2c1=O)c1ccc(N2CCOCC2)c([N+](=O)[O-])c1 | inactive |
| Cc1[nH]n(-c2ccccc2)c(=O)c1C=Nc1cnc2ccccc2c1 | inactive |
| Cc1cc(CN(C)C)c(O)c(C2(C)CCCCC2)c1 | inactive |
| Cc1cccc(NC(=O)COC(=O)c2cc3ccccc3oc2=O)c1 | inactive |
| O=C1NC(=O)C(=Cc2ccc(-c3ccc(Cl)cc3)o2)C(=O)N1 | inactive |
| O=C(Oc1c(-c2ccco2)oc2ccccc2c1=O)c1cccnc1 | inactive |
| O=C(CCSc1ccccc1)N1CCCC1 | inactive |
| CCOc1ccc(-c2nc3ccccc3c(=O)o2)cc1 | inactive |
| O=C(CCN1CCCCCC1)c1ccccc1 | inactive |
| COc1ccc(C(=O)CCN2CCCCCC2)cc1 | inactive |
| COc1ccc2cc(C(=O)C3CCCN(Cc4ccccn4)C3)ccc2c1 (configuration not stated) | inactive |
| CC(C)COc1ccc(C(=O)CCN2CCCCC2)cc1 | inactive |
| CCOc1ccc(OC(=O)c2ccc3c(=O)n4c(nc3c2)CCC4)cc1 | inactive |
| CC(C)Oc1ccc(C(=O)CCN2CCCCC2)cc1 | inactive |
| COc1ccc(NCC(=O)N2CCCC2)cc1Cl | inactive |
| CC1C/C(=N/NC(=O)c2cccc(F)c2)c2ccc(O)cc2C1 (configuration not stated) | inactive |
| CN1CCN(Cc2cc(C(C)(C)C)c(O)c(C(C)(C)C)c2)CC1 | inactive |
| COc1cc(/C=C2\C(=O)N(c3ccc(S(N)(=O)=O)cc3)N=C2C)ccc1OC(=O)c1ccco1 | inactive |
| CCC(C)n1nnc2c(=O)oc3ccccc3c21 (configuration not stated) | inactive |
| COc1ccc(OCC(=O)N/N=C2\CCc3ccccc32)cc1 | inactive |
| CC(NC(=O)OCc1ccccc1)c1ccccc1 (configuration not stated) | inactive |
| Cc1ccc(NC(CC(=O)c2ccccc2)C(=O)O)cc1Cl (configuration not stated) | inactive |

| SMILES | outcome |
| --- | --- |
| O=C(c1cccc2cccc(O)c12)N1CCCCC1 | inactive |
| CCc1ccc(C(=O)NC2CCCCC2)s1 | inactive |
| CC(C)(NO)/C(=N\O)c1ccccc1 | inactive |
| Cc1c(Cl)cccc1NC(=O)C1COc2ccccc2O1 (configuration not stated) | inactive |
| O=S(=O)(CCN1CCN(c2ccccn2)CC1)c1ccc(Cl)cc1Cl | inactive |
| O=C1NC(=O)C(=Cc2ccc(Oc3ccc([N+](=O)[O-])cc3)cc2)C(=O)N1 | inactive |
| O=C1NC(=O)N(Cc2ccc(F)cc2)C(=O)/C1=C\c1ccc([N+](=O)[O-])s1 | inactive |
| COc1ccc(OC)c(N2C(=O)NC(=O)/C(=C/c3ccc([N+](=O)[O-])s3)C2=O)c1 | inactive |
| NNC(=O)COc1cccc(Oc2ccccc2)c1 | inactive |
| CC(C(=O)OCC(=O)c1ccccc1)N1C(=O)C2C3CCC(C3)C2C1=O (configuration not stated) | inactive |
| CC1=NN(C(=O)c2ccoc2C)C(O)(C(F)(F)F)C1 (configuration not stated) | inactive |
| CC1=NN(C(=O)c2csc(C)c2)C(O)(C(F)(F)F)C1 (configuration not stated) | inactive |
| CCC(=O)c1ccc(OCC(=O)OCC(=O)c2cc(C)n(C3CC3)c2C)cc1 | inactive |
| Cc1ccsc1C(=O)OCC(=O)NCCC1=CCCCC1 | inactive |
| NCCCN1CCOCC1 | inactive |
| O=C1CC(N2CCC(C(=O)N3CCCCC3)CC2)C(=O)N1 (configuration not stated) | inactive |
| COC(=O)c1cc(/C=C/c2ccccc2)on1 | inactive |
| COc1ccc(C(=O)CC(=O)C(=O)NCCc2cccc(C)c2)cc1 | inactive |
| O=C1NC(=O)N(Cc2ccco2)C(=O)/C1=C\c1cccn1CCOc1ccc(Cl)cc1 | inactive |
| CC(=O)c1c(O)cc(=O)n(-c2ccccc2)c1-c1ccc(C)cc1 | inactive |
| O=C(N/N=C/c1ccc(O)cc1)c1cccc(C(F)(F)F)c1 | inactive |
| O=C(Nc1nnc(C2=COCCO2)o1)c1cccc(C(F)(F)F)c1 | inactive |
| Cc1cc(NC(=O)COC(=O)COc2ccc(C(=O)c3ccccc3)cc2)no1 | inactive |
| CC1=NN(C(=O)c2ccccc2F)C(O)(c2ccc(Cl)cc2)C1 (configuration not stated) | inactive |
| CC1=NN(C(=O)COc2ccccc2)C(O)(c2ccccc2)C1 (configuration not stated) | inactive |

| SMILES | outcome |
| --- | --- |
| CC1=NN(C(=O)c2ccccc2Cl)C(O)(c2ccccc2)C1 (configuration not stated) | inactive |
| CC1=NN(C(=O)c2ccc(C)o2)C(O)(c2ccccc2)C1 (configuration not stated) | inactive |
| CSc1ccc(COC(=O)CCS(=O)(=O)c2ccc(C)cc2)cc1 | inactive |
| CCc1nnc(NC(=O)CN2CCN(c3ccccc3F)CC2)s1 | inactive |
| CCOC(=O)COc1c(-c2ccc(OC)cc2)oc2ccccc2c1=O | inactive |
| O=C(OCc1nnc(-c2ccccc2)o1)c1cc([N+](=O)[O-])ccc1Cl | inactive |
| CCCOc1ccc(N2CC(C(=O)Nc3ccccc3F)CC2=O)cc1 (configuration not stated) | inactive |
| O=C(NC(=S)N1CCN(Cc2ccc3c(c2)OCO3)CC1)c1ccc(Cl)cc1 | inactive |
| Nc1ccc(Nc2ccccc2)cc1 | inactive |
| CC(C)=CCN1CCN(CCC2=C(C)CCCC2(C)C)CC1CCO (configuration not stated) | inactive |
| CC(C)c1ccc(OCC(=O)NC2=NCCS2)cc1 | inactive |
| O=C(Oc1ccccc1)c1ccc(NC(=O)c2ccco2)cc1 | inactive |
| O=C(/C=C/Nc1ccccc1O)c1ccco1 | inactive |
| CC1=NN(C(=O)COc2ccccc2C)C(O)(c2ccc(Cl)cc2)C1 (configuration not stated) | inactive |
| CC(C)(C)OC(=O)N/N=C\c1ccc(OC(=O)c2ccco2)cc1 | inactive |
| O=C(Nc1nccs1)c1ccc(Br)cc1 | inactive |
| O=C(CNC(=O)c1ccc(Br)cc1)c1ccc(Br)cc1 | inactive |
| O=C(CNC(=O)c1ccccc1)OC1CCCCC1 | inactive |
| O=[N+]([O-])c1ncccc1Oc1nc(-c2cccnc2)nc2ccccc12 | inactive |
| CCOc1ccc(N2CC(=O)Nc3ccccc3NCC2=O)cc1 | inactive |
| COC(=O)c1ccc(COC(=O)c2ccccn2)cc1 | inactive |
| CCOc1cc(/C=N/NC(=O)c2ccccn2)ccc1OC(=O)c1cccs1 | inactive |
| CCOc1ccc(OCc2ccc(C(=O)OCc3ccccn3)o2)cc1 | inactive |
| O=C(N[C@@H]1C[C@H]2CC[C@@H]1C2)c1ccco1 | inactive |
| Clc1ccc(SCCOCCN2CCc3ccccc3C2)cc1 | inactive |

| SMILES | outcome |
| --- | --- |
| O=C(OCn1nnc2ccccc2c1=O)c1cccs1 | inactive |
| COc1ccccc1C1=NOC(COC(=O)c2ccc([N+](=O)[O-])cc2)C1 (configuration not stated) | inactive |
| Cc1ccc(-c2nnc(-c3cccs3)o2)cc1 | inactive |
| Fc1ccc(-c2nnc(CSc3nnc(-c4cccs4)o3)o2)cc1 | inactive |
| COc1cccc(OCc2nnc(-c3cccs3)o2)c1 | inactive |
| Fc1ccc(-c2nnc(-c3ccc(F)cc3)o2)cc1 | inactive |
| O=C1N=c2ccccc2=C1c1c(O)n(-c2cccc(F)c2)[nH]c1=O | inactive |
| CCCn1nnnc1NCc1ccc(C(C)C)cc1 | inactive |
| Cc1ccnc(-n2c(C)cc(/C=C3\C(=O)NC(=S)N(C)C3=O)c2C)c1 | inactive |
| CCn1c(O)c(C(=O)CC2NCCc3ccccc32)c(=O)n(CC)c1=S (configuration not stated) | inactive |
| Cc1cc(C)c2c(=O)n(CC(=O)Nc3cccc(Cl)c3C)sc2n1 | inactive |
| CCOc1ccc(NC(=O)CCc2ccc(C)o2)cc1 | inactive |
| COc1ccc(-c2cc(O)cc(O)c2)cc1 | inactive |
| Cc1ccc(OC(=O)CCS(=O)(=O)c2ccc(C)cc2)cc1 | inactive |
| COC(=O)COc1ccc(-c2ccccc2)cc1C=O | inactive |
| COc1ccc(-c2cc(=O)oc(-c3cccc(C)c3)n2)cc1 | inactive |
| COC(=O)c1ccc(COC(=O)CCS(=O)(=O)c2ccc(C)cc2)cc1 | inactive |
| COc1ccc(OCCOC(=O)CCS(=O)(=O)c2ccc(C)cc2)cc1 | inactive |
| COC(=O)COc1ccc2c(=O)c(-c3ccccc3)coc2c1 | inactive |
| Cc1cc(Br)ccc1OCC(=O)NNC(=O)C(=O)Nc1ccccc1 | inactive |
| O=C1CCCC(O)=C1C=Nc1ccc2c(c1)oc1ccccc12 | inactive |
| C(#CCN1CCOCC1)COCc1ccccc1 | inactive |
| CC(CCc1ccccc1)NC(=O)COC(=O)c1cccs1 (configuration not stated) | inactive |
| Cc1nc2scc(-c3ccccc3)c2c(=O)o1 | inactive |
| CCN(CC)c1ccc(NC2CC(=O)N(CCc3ccc(OC)cc3)C2=O)cc1 (configuration not stated) | inactive |

| SMILES | outcome |
| --- | --- |
| O=C(OCc1nnc(-c2ccccc2)o1)c1ccc(Br)o1 | inactive |
| CCCOC(=O)c1ccc(NC(=O)C2C3C=CC(O3)C2C(=O)O)cc1 (configuration not stated) | inactive |
| C=CCNc1nc(C(=O)OCC(=O)c2cccc(Br)c2)cs1 | inactive |
| Fc1cccc2sc(N3CCCC3)nc12 | inactive |
| Cc1ccc(C(=O)N/N=C/C=C/c2ccccc2)cc1 | inactive |
| Cc1ccc(NC(=S)C2=C(O)c3sccc3N(C)S2(=O)=O)cc1 | inactive |
| O=C(CCNc1ccc(Cl)c(C(F)(F)F)c1)c1ccco1 | inactive |
| C/C(=N\NC(=O)c1ccccc1)c1nc2ccccc2n1C | inactive |
| O=C(NCCSc1ccccc1)c1ccc(Br)cc1 | inactive |
| COc1ccc(NC(=O)c2nc3ccccc3s2)cc1 | inactive |
| CCOC(=O)CNc1ccc(C(=O)OCC)cc1[N+](=O)[O-] | inactive |
| CN(C)c1ccc(NC(=O)COC(=O)c2cc(Cl)ccc2[N+](=O)[O-])cc1 | inactive |
| CC(C)=CCN1CCN(Cc2cn(C(C)C)c3ccccc23)CC1CCO (configuration not stated) | inactive |
| COc1cccc2cc(-c3nc4ccccc4[nH]3)c(=O)oc12 | inactive |
| CSc1nc(=S)cc(C)[nH]1 | inactive |
| CC(NC(=O)c1cc([N+](=O)[O-])cc([N+](=O)[O-])c1)c1ccc(-n2ccnc2)cc1 (configuration not stated) | inactive |
| COc1cccc(NC(=O)c2cnc(SC)nc2)c1 | inactive |
| COc1ccccc1NC(=O)c1cnc(SC)nc1 | inactive |
| Cc1ccc(S(=O)(=O)NCc2ccc(C(=O)NCCCN3CCC(Cc4ccccc4)CC3)cc2)cc1 | inactive |
| Nc1c(Cl)cc(Cl)cc1C(=O)OCC(=O)N1CCCC1 | inactive |
| COc1ccccc1-c1cc(SC)c(C#N)c(=O)o1 | inactive |
| COc1ccccc1-c1nnc(-c2ccc(C)cc2)o1 | inactive |
